Assay results taken from PubChem BioAssay (Tox21).
“And” between values parts separate entries of the source, which are not always exact repeats. Equal entries are not always repeated. Inconclusive results are not listed. Where a call stands in place of a potency, no number is given. A structure can be active in one record and inactive in another. The source made the active and inactive calls. Unless noted, the call rests on the fitted dose curve.

Assays:
[1] = qHTS assay to identify small molecule antagonists of the vitamin D receptor (VDR) signaling pathway - cell viability counter screen (AID 743225; active means well fitted curve in the direction sought with a large enough effect in the repeat runs; an effect the other way counts as inactive or inconclusive; further: nearly all actives have a fitted effect of over 50% in size; further: potency means the concentration at half of the fitted maximal effect)
Summary of the method: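 Read-out: CellTiter-Glo luminescence measured 30 min after reagent addition at room temperature. Cells were VDR-bla HEK 293T exposed 16 h at 37C, 5% CO2, to compound with 3 nM final calcitriol agonist.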

[2] = qHTS assay to identify small molecule agonists of the NFkB signaling pathway - cell viability counter screen (AID 1159515); further: nearly all actives have a fitted effect of over 55% in size; further: potency means the concentration at half of the fitted maximal effect
Summary of the method: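 Counter screen run alongside the NFkB-bla agonist assay: ME-180 reporter cells exposed to compounds for 5 hr, then lysed with CellTiter-Glo in the same wells. Luminescence, read after 30 min, reflects viable cells.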

[3] = qHTS assay to identify small molecule agonists of the endoplasmic reticulum stress response signaling pathway (AID 1159516; active means well fitted activation curve with a large enough effect in the signal ratio in the repeat runs, not every such curve was filed as active; the % refers to the signal ratio; further: potency means the concentration at half of the fitted maximal effect)
Summary of the method: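 For this screen, HeLa cells stably carrying beta-lactamase under the ER stress response element received test compounds, positive controls or DMSO for 5 hr at 37 C; B/G FRET substrate was then added and dual-wavelength emission recorded.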

[4] = qHTS assay to identify small molecule agonists of the endoplasmic reticulum stress response signaling pathway - cell viability counter screen (AID 1159517); further: nearly all actives have a fitted effect of over 50% in size; further: potency means the concentration at half of the fitted maximal effect
Summary of the method: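 After overnight attachment, ESRE-bla HeLa cells were treated with Tox21 library compounds for 5 hr. CellTiter-Glo luminescence, read 30 min post-addition at room temperature, reported viability.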

[5] = qHTS assay to identify small molecule antagonists of the retinoid-related orphan receptor gamma (ROR-gamma) signaling pathway - cell viability counter screen (AID 1159520; active means well fitted curve in the direction sought with a large enough effect in the repeat runs; an effect the other way counts as inactive or inconclusive; further: nearly all actives have a fitted effect of over 50% in size; further: potency means the concentration at half of the fitted maximal effect)
Summary of the method: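 Cytotoxicity was read from cellular ATP (CellTiter-Glo luminescence) after 16 hr at 37 C with 1 uM doxycycline induction. The inducer was added 2 hr after compound transfer to Tet-on ROR gamma CHO cells.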

[6] = biological target: Nuclear receptor ROR-gamma (Homo sapiens) (UniProt P51449); experiment: qHTS assay to identify small molecule antagonists of the retinoid-related orphan receptor gamma (ROR-gamma) signaling pathway (AID 1159521; active means well fitted curve in the direction sought with a large enough effect in the repeat runs; an effect the other way counts as inactive or inconclusive; further: nearly all actives have a fitted effect of over 50% in size; further: potency means the concentration at half of the fitted maximal effect)
Summary of the method: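 CHO Tet-on RORγ, RORE-luc reporter. Cpd 2 h pre-incubation, then dox hyclate 1 uM final, 16 h, 37 C/5% CO2. ONE-Glo luminescence; decrease = antagonist.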

[7] = qHTS assay to identify small molecule agonists of the AP-1 signaling pathway - cell viability counter screen (AID 1159525); further: nearly all actives have a fitted effect of over 55% in size; further: potency means the concentration at half of the fitted maximal effect
Summary of the method: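 Intracellular ATP by Cell Titer Glo luminescence (30 min, RT) in the same ME-180 AP-1-bla wells after the 5 h compound exposure at 37 °C. Normalised to tetra n-octyl ammonium bromide and DMSO controls.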

[8] = qHTS assay to identify small molecule agonists of the AP-1 signaling pathway (AID 1159526)
[9] = qHTS assay to identify small molecule agonists of the vitamin D receptor (VDR) signaling pathway - cell viability counter screen (AID 743224; active means well fitted curve in the direction sought with a large enough effect in the repeat runs; an effect the other way counts as inactive or inconclusive; further: nearly all actives have a fitted effect of over 50% in size; further: potency means the concentration at half of the fitted maximal effect)
Summary of the method: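 Counter screen for cytotoxicity: VDR-bla cells at 2,000 cells/well, 16 h compound exposure, then CellTiter-Glo luminescence after the beta-lactamase measurement.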

[10] = biological target: Retinoic acid receptor RXR-alpha (Homo sapiens) (UniProt P19793); experiment: qHTS assay to identify small molecule agonists of the RXR signaling pathway (AID 1159527); further: nearly all actives have a fitted effect of over 35% in size; further: potency means the concentration at half of the fitted maximal effect
Summary of the method: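 Read-out: beta-lactamase FRET ratio (405 nm excitation, 460 and 530 nm emission) after 2 hr substrate loading at room temperature. Cells were RXR-alpha-UAS-bla HEK 293T treated with compounds for 16 hr in 2% charcoal-stripped FBS medium.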

Retinoic acid receptor RXR-alpha (Homo sapiens), sequence (P19793 whole entry, looked up): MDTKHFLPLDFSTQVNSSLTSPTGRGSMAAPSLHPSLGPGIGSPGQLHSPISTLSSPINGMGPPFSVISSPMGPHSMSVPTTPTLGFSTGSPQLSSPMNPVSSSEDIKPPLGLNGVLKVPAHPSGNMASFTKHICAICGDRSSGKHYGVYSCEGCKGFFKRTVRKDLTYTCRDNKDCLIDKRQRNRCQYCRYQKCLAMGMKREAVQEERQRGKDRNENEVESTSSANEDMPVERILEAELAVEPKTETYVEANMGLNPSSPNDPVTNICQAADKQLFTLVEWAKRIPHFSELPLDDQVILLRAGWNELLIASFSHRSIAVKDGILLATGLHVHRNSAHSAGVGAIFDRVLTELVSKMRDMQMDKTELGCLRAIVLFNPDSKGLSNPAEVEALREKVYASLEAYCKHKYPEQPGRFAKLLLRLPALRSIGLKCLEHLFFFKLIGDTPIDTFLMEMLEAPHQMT

Row | Structure (SMILES) | Potency [1] | Potency [2] | Potency [3] | Potency [4] | Potency [5] | Potency [6] | Potency [7] | Potency [8] | Potency [9] | Potency [10]
1 | COC1=CC(=O)O[C@@H](/C=C/c2ccc3c(c2)OCO3)C1 | inactive | inactive | inactive | inactive | inactive | inactive | inactive | inactive | – | –
2 | C1CCNCC1 | inactive | inactive | inactive | – | inactive | inactive | inactive | inactive | inactive | inactive
3 | CC(C)c1ccc(OP(=O)(Oc2ccc(C(C)C)cc2)Oc2ccc(C(C)C)cc2)cc1 | – | 30.9 µM (active) | inactive | 9.77 µM (active) | inactive | 27.5 µM (active) and 30.6 µM (active) | inactive | inactive | inactive | –
4 | OC[P+](CO)(CO)CO | inactive | inactive | 1.57 µM (active) | inactive | inactive | – | inactive | inactive | – | inactive
5 | NC(=S)c1c(Cl)cccc1Cl | – | inactive | inactive | – | inactive | inactive | inactive | inactive | – | inactive
6 | COC(=O)Cc1ccccc1 | – | inactive | inactive | inactive | inactive | inactive | inactive | inactive | inactive | –
7 | Nc1ccccc1C(=O)OCCc1ccccc1 | inactive | inactive | inactive | inactive | inactive | inactive | inactive | inactive | inactive | –
8 | C[C@]12C=CC3=C4CCC(=O)C=C4CC[C@H]3[C@@H]1CC[C@@H]2O | inactive | inactive | inactive | inactive | inactive | inactive | inactive | inactive | inactive | –
9 | C[N+](C)(C)CCOC(=O)C(O)(c1ccccc1)c1ccccc1 | – | inactive | inactive | – | inactive | inactive | inactive | inactive | – | inactive
10 | O=C(O)c1cc(I)cc(I)c1I | inactive | inactive | inactive | inactive | inactive | inactive | inactive | inactive | inactive | –
11 | CC(C)(C)CC(C)(C)c1ccc(O)cc1 | 17.4 µM (active) | 21.9 µM (active) | inactive | 21.9 µM (active) | 27.3 µM (active) | 54.5 µM (active) and inactive | 17.4 µM (active) | – | – | –
12 | CCOP(=S)(OCC)SCSc1cc(Cl)ccc1Cl | – | inactive | inactive | inactive | inactive | inactive | inactive | inactive | inactive | –
13 | Clc1ccc(Cl)c(Cl)c1 | inactive | inactive | inactive | inactive | inactive | inactive | inactive | inactive | – | inactive and 12.3 µM (active)
14 | C=CCc1ccc(OC(=O)Cc2ccccc2)c(OC)c1 | – | inactive | inactive | inactive | inactive | inactive | inactive | inactive | inactive | –
15 | CCCC[N+](CCCC)(CCCC)CCCC | inactive | inactive | inactive | inactive | inactive | inactive | inactive | inactive | inactive | –
16 | CC(O)CN1CCN(CC(=O)[O-])CCN(CC(=O)[O-])CCN(CC(=O)[O-])CC1.[Gd+3] (stereo not given) | inactive | inactive | inactive | – | inactive | inactive | inactive | inactive | inactive | inactive
17 | CCc1ccccc1N | inactive | inactive | inactive | – | inactive | inactive | inactive | inactive | inactive | inactive
18 | Cc1nc2ccccc2c(=O)n1-c1ccccc1Cl | inactive | inactive | inactive | inactive | inactive | inactive | inactive | inactive | inactive | –

Row | Structure (SMILES) | Potency [1] | Potency [2] | Potency [3] | Potency [4] | Potency [5] | Potency [6] | Potency [7] | Potency [8] | Potency [9] | Potency [10]
19 | COc1cc(CC(C)N)c(OC)cc1Br (stereo not given) | inactive | inactive | inactive | inactive | inactive | inactive | inactive | inactive | inactive | –
20 | O=C(N[C@H]1CN2CCC1CC2)c1ccc2c(c1)OCCO2 | – | inactive | inactive | inactive | inactive | inactive | inactive | inactive | inactive | –
21 | Clc1ccc2ccccc2c1 | inactive | inactive | inactive | – | inactive | inactive | inactive | inactive | inactive | inactive
22 | CCOP(=S)(S)OCC | inactive | inactive | inactive | inactive | inactive | inactive | inactive | inactive | inactive | –
23 | NNCCO | – | inactive | inactive | – | inactive | inactive | inactive | inactive | inactive | inactive
24 | c1ccc2sc(SNC3CCCCC3)nc2c1 | inactive | inactive | inactive | inactive | inactive | inactive | inactive | – | inactive | –
25 | Cc1cnc(C2=NC(C)(C(C)C)C(=O)N2)c(C(=O)O)c1 (stereo not given) | inactive | inactive | inactive | inactive | inactive | inactive | inactive | inactive | – | –
26 | CC(Oc1cccc(Cl)c1)C(=O)O (stereo not given) | inactive | inactive | inactive | inactive | inactive | inactive | inactive | inactive | inactive | –
27 | FC(F)OC(F)(F)C(F)Cl (stereo not given) | inactive | inactive | inactive | – | inactive | inactive | inactive | inactive | inactive | inactive
28 | CC(C)(C)OOC(C)(C)CCC(C)(C)OOC(C)(C)C | inactive | inactive | inactive | – | inactive | inactive | inactive | inactive | inactive | inactive
29 | O=C(O)CCCOc1ccc(Cl)cc1Cl | inactive | inactive | inactive | inactive | inactive | inactive | inactive | inactive | inactive | –
30 | CCCCCCCCCCCCCCCl | – | inactive | inactive | – | inactive | inactive | inactive | inactive | – | inactive
31 | O=C(N/N=C/c1ccc([N+](=O)[O-])o1)c1cc([N+](=O)[O-])cc([N+](=O)[O-])c1O | inactive | inactive | inactive | inactive | inactive | inactive | inactive | inactive | inactive | –
32 | C[Si](Cn1cncn1)(c1ccc(F)cc1)c1ccc(F)cc1 | – | inactive | inactive | – | inactive | 31.6 µM (active) and 43.3 µM (active) | inactive | inactive | 12.7 µM (active) | inactive
33 | Cc1ncc(C[n+]2csc(CCO)c2C)c(N)n1 | inactive | inactive | inactive | inactive | inactive | inactive | inactive | inactive | – | –
34 | Clc1ccccc1 | inactive | inactive | inactive | – | inactive | inactive | inactive | inactive | inactive | inactive
35 | Cc1ccccc1 | inactive | inactive | inactive | – | inactive | inactive | inactive | inactive | inactive | inactive
